Measurements from PubChem BioAssay (EPA / NIEHS).
Calls of active or inactive are those of the source. How the source made its calls: active means hit-call score of the fitted dose curve at least 0.9, where 1 is the maximum; inactive means score below 0.9.

Assays:
[1] = read-out: Interleukin-1 alpha (IL1a), IL1A (gene 3552); experiment: BSK_KF3CT_IL1a: BioMAP Diversity Plus: KF3CT Assay for Interleukin-1 alpha (IL1a) Biomarker Activity (AID 2283070); details: primary human keratinocytes with fibroblasts; actives raise or lower the signal
Procedure, shortened: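 IL-1a was detected by ELISA 24 h after chemical treatment of a co-culture of human skin keratinocytes and foreskin fibroblasts. Gain or loss of signal was fitted against the DMSO baseline.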

[2] = read-out: Transforming growth factor beta 1 (TGFb1), TGFB1 (gene 7040); experiment: BSK_KF3CT_TGFb1: BioMAP Diversity Plus: KF3CT Assay for Transforming growth factor beta 1 (TGFb1) Biomarker Activity (AID 2283072); details: primary human keratinocytes with fibroblasts; actives raise or lower the signal
Procedure, shortened: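 KF3CT co-culture (keratinocytes + fibroblasts), 24 h exposure → TGF-b1 ELISA → bidirectional fit, DMSO = baseline. Parallel SRB total-protein staining (0.1% SRB, 10% TCA fixation, 560 nm) for cytotoxicity.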

[3] = read-out: C-C motif chemokine 2 (Homo sapiens) (UniProt P13500); experiment: BSK_KF3CT_MCP1: BioMAP Diversity Plus: KF3CT Assay for Monocyte Chemoattractant Protein 1 (MCP1/CCL2) Biomarker Activity (AID 2283073); details: primary human keratinocytes with fibroblasts; actives raise or lower the signal
Procedure, shortened: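 KF3CT skin co-culture (keratinocytes/foreskin fibroblasts), 24 h post-dose; MCP-1 by ELISA; gain/loss of signal fit bidirectionally vs DMSO baseline.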

[4] = read-out: Matrix Metallopeptidase 9 (MMP9), MMP9 (gene 4318); experiment: BSK_KF3CT_MMP9: BioMAP Diversity Plus: KF3CT Assay for Matrix Metallopeptidase 9 (MMP9) Biomarker Activity (AID 2283074); details: primary human keratinocytes with fibroblasts; actives raise or lower the signal;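 on AC50: MMP9 protein level quantified by ELISA in the co-culture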
Procedure, shortened: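 MMP-9 quantified by ELISA after 24 h chemical treatment of primary human skin keratinocyte/fibroblast co-cultures; gain or loss fitted against DMSO, with parallel SRB staining (0.1% SRB, 560 nm) for overt cytotoxicity.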

[5] = read-out: urokinase plasminogen activator (uPA), PLAU (gene 5328); experiment: BSK_KF3CT_uPA: BioMAP Diversity Plus: KF3CT Assay for urokinase plasminogen activator (uPA) Biomarker Activity (AID 2283075); details: primary human keratinocytes with fibroblasts; actives raise or lower the signal
Procedure, shortened: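 ELISA read-out of uPA 24 h after dosing human skin keratinocytes co-cultured with foreskin fibroblasts. Signal change fitted both ways relative to DMSO; sulforhodamine B on parallel cultures marks overt cytotoxicity.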

[6] = read-out: CD40, CD40 (gene 958); experiment: BSK_LPS_CD40: BioMAP Diversity Plus: LPS Assay for CD40 Biomarker Activity (AID 2283076); details: primary human HUVEC with PBMC; actives raise or lower the signal
Procedure, shortened: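 ELISA readout of CD40 in HUVEC/PBMC co-culture (BSK_LPS system), 24 h post-dosing; bidirectional curve fit, DMSO baseline; parallel SRB total-protein staining for cytotoxicity.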

[7] = read-out: Interleukin-8 (IL8), CXCL8 (gene 3576); experiment: BSK_LPS_IL8: BioMAP Diversity Plus: LPS Assay for Interleukin-8 (IL8) Biomarker Activity (AID 2283078); details: primary human HUVEC with PBMC; actives raise or lower the signal
Procedure, shortened: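 HUVEC + PBMC co-culture, LPS-activated; test chemicals dosed, IL-8 read by ELISA at 24 h. Bidirectional curve fit vs DMSO baseline (gain or loss of signal).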

[8] = BSK_LPS_SRB: Viability Assessment in the BioMAP Diversity Plus: LPS Assay (AID 2283079); details: primary human HUVEC with PBMC;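 further: total protein by sulforhodamine B absorbance as a cytotoxicity measure; measured one day after compound addition; fitted in both directions against DMSO so loss or gain of signal counts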
Procedure, shortened: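 HUVEC + PBMC co-culture, LPS-stimulated; compound 24 h. 10% TCA fix, 0.1% SRB stain, A560. Bidirectional fit vs DMSO.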

[9] = read-out: Interleukin-1 alpha (IL1a), IL1A (gene 3552); experiment: BSK_LPS_IL1a: BioMAP Diversity Plus: LPS Assay for Interleukin-1 alpha (IL1a) Biomarker Activity (AID 2283080); details: primary human HUVEC with PBMC; actives raise or lower the signal
Procedure, shortened: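 HUVEC/PBMC co-culture, LPS system; 24 h after dosing; IL-1a by ELISA; gain or loss of signal fitted bidirectionally vs DMSO baseline.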

[10] = read-out: Monocyte Chemoattractant Protein-1 (MCP1), CCL2 (gene 6347); experiment: BSK_LPS_MCP1: BioMAP Diversity Plus: LPS Assay for Monocyte Chemoattractant Protein-1 (MCP1) Biomarker Activity (AID 2283081); details: primary human HUVEC with PBMC; actives raise or lower the signal;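 on AC50: secreted MCP-1 protein quantified by ELISA in culture supernatant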
Procedure, shortened: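 ELISA read-out of MCP-1 after 24 h chemical dosing of a human umbilical vein endothelial cell/peripheral blood mononuclear cell co-culture stimulated with LPS. Gain or loss of signal fitted relative to DMSO controls.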

[11] = BSK_LPS_PGE2: BioMAP Diversity Plus: LPS Assay for Prostaglandin E2 (PGE2) Biomarker Activity (AID 2283082); details: primary human HUVEC with PBMC; actives raise or lower the signal
Procedure, shortened: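 Compounds were added to the LPS co-culture of endothelium and PBMC, and PGE2 was measured by ELISA after 24 h. Responses in either direction were fitted with DMSO as baseline.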

[12] = read-out: Macrophage colony-stimulating factor (MCSF), CSF1 (gene 1435); experiment: BSK_LPS_MCSF: BioMAP Diversity Plus: LPS Assay for Macrophage colony-stimulating factor (MCSF) Biomarker Activity (AID 2283083); details: primary human HUVEC with PBMC; actives raise or lower the signal
Procedure, shortened: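 HUVEC + PBMC co-culture (human primary), 24 h post-dose; M-CSF by ELISA; gain/loss of signal fitted bidirectionally vs DMSO baseline.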

[13] = read-out: Tissue Factor, F3 (gene 2152); experiment: BSK_LPS_TissueFactor: BioMAP Diversity Plus: LPS Assay for Tissue Factor Biomarker Activity (AID 2283084); details: primary human HUVEC with PBMC; actives raise or lower the signal
Procedure, shortened: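 HUVEC/PBMC co-culture, LPS-activated; CD142 ELISA read 24 h post-dose; bidirectional curve fit vs DMSO negative control.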

[14] = read-out: Tumor necrosis factor (Homo sapiens) (UniProt P01375); experiment: BSK_LPS_TNFa: BioMAP Diversity Plus: LPS Assay for Tumour Necrosis Factor alpha (TNFa) Biomarker Activity (AID 2283085); details: primary human HUVEC with PBMC; actives raise or lower the signal
Procedure, shortened: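 Cells (umbilical vein endothelium plus peripheral blood mononuclear cells) were dosed with chemical, incubated 24 h, then TNFa was quantified by ELISA; values derive from bidirectional fitting with DMSO as baseline.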

[15] = read-out: Vascular cell adhesion molecule 1 (VCAM1), VCAM1 (gene 7412); experiment: BSK_LPS_VCAM1: BioMAP Diversity Plus: LPS Assay for Vascular cell adhesion molecule 1 (VCAM1) Biomarker Activity (AID 2283086); details: primary human HUVEC with PBMC; actives raise or lower the signal
Procedure, shortened: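 Cells are dosed in an LPS-stimulated endothelial/mononuclear co-culture and, after 24 h, VCAM-1 is quantified by ELISA. Activity in either direction is fitted relative to the DMSO negative control.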

[16] = read-out: CD38, CD38 (gene 952); experiment: BSK_SAg_CD38: BioMAP Diversity Plus: SAg Assay for CD38 Biomarker Activity (AID 2283087); details: primary human HUVEC with PBMC; actives raise or lower the signal
Procedure, shortened: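 CD38 quantified by ELISA (fluorescence) in a superantigen-activated endothelial cell–PBMC co-culture at 24 h post-dose. Activity fitted in both directions relative to DMSO; parallel SRB and Alamar Blue cytotoxicity read-outs.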

[17] = read-out: CD40, CD40 (gene 958); experiment: BSK_SAg_CD40: BioMAP Diversity Plus: SAg Assay for CD40 Biomarker Activity (AID 2283088); details: primary human HUVEC with PBMC; actives raise or lower the signal
Procedure, shortened: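 HUVEC/PBMC co-culture, 24 h post-dose; CD40 by ELISA, fluorescence intensity; bidirectional fit vs DMSO negative control.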

[18] = read-out: CD69, CD69 (gene 969); experiment: BSK_SAg_CD69: BioMAP Diversity Plus: SAg Assay for CD69 Biomarker Activity (AID 2283089); details: primary human HUVEC with PBMC; actives raise or lower the signal
Procedure, shortened: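 Primary human vascular co-culture (umbilical vein endothelium with peripheral blood mononuclear cells) exposed to test chemical for 24 h. CD69 levels quantified by fluorescence ELISA; DMSO served as negative control for bidirectional fitting.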

[19] = read-out: E-selectin (Homo sapiens) (UniProt P16581); experiment: BSK_LPS_Eselectin: BioMAP Diversity Plus: LPS Assay for Eselectin Biomarker Activity (AID 2283077); details: primary human HUVEC with PBMC; actives raise or lower the signal
Procedure, shortened: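 ELISA readout of E-selectin, 24 h post-dose, HUVEC + PBMC co-culture (LPS system). Gain or loss of signal vs DMSO baseline, bidirectional fit.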

Measured: AC50

Chain of Tumor necrosis factor (Homo sapiens) (P01375 whole entry, looked up): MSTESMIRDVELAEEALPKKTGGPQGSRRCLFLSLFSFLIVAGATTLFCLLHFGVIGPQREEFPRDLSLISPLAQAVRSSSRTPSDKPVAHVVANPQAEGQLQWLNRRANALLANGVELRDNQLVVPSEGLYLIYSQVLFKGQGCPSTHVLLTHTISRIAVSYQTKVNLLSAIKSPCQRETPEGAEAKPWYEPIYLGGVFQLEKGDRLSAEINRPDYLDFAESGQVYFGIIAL
Chain of E-selectin (Homo sapiens) (P16581 whole entry, looked up): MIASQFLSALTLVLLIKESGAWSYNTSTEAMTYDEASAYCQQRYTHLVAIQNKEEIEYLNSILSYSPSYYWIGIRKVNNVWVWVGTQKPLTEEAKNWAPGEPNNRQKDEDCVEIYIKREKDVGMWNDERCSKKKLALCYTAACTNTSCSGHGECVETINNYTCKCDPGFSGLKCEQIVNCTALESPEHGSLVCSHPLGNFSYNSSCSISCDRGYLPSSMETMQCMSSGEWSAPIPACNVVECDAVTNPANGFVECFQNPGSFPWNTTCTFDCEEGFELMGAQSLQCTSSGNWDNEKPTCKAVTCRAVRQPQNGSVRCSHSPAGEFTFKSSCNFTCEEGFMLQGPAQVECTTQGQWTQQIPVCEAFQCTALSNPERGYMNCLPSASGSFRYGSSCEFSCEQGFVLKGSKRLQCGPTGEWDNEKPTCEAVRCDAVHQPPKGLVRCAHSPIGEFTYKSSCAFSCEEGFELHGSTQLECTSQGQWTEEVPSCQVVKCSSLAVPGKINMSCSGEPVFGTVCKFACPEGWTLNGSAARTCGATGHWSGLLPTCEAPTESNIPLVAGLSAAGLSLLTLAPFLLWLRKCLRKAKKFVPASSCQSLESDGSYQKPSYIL

O=C(O)C(Cl)Cl
not listed: [19]
inactive: all other assays above

O=[N+]([O-])c1ccccc1
not listed: [3]
inactive: all other assays above

CCOP(=S)(OCC)SCS(=O)(=O)CC
not listed: [19]
inactive: all other assays above

c1cc2c3c(cccc3c1)CC2
inactive: all assays above

CC(Cl)CN(C)C (centres undefined)
active: [4] 0.0889 µM
not listed: [18] | [19]
inactive: all other assays above

O=C(O)C(F)(F)C(F)(F)C(=O)O
not listed: [2] | [19]
inactive: all other assays above

COCCOCCO
active: [3] 0.254 µM | [10] 27.5 µM
not listed: [18] | [19]
inactive: all other assays above
